Consider 52 molecules from PubChem BioAssay AID485313 (National Center for Advancing Translational Sciences (NCATS), 2010).

Out of some 320,000 compounds screened, about 7,600 (2.4%) were called active. Roughly 3% stayed inconclusive and do not appear here. Calls come from the whole dose curve; as a rule, active = well fitted activation curve with a large enough effect; inconclusive = small, poorly fitted or top-dose-only effect; inactive = no such curve, though single readings can be large or run the other way. The list comes from a sample in which actives are over-represented; it also holds similar structures and randomly drawn compounds. Where a call stands in place of a potency, no number is given.
Potency is the fitted concentration of half-maximal effect.

The assay in a line: qHTS Assay for NPC1 Promoter Activators. Note: nearly all actives have a fitted effect of over 60% in size. As to conditions: Huh7 NPC1 promoter luciferase reporter, 24 h; series mostly up to 9.22 µM. The source says:
NIH Chemical Genomics Center [NCGC] NIH Molecular Libraries Probe Production centers Network [MLPCN] MLPCN Grant: MH089375-01A1 Assay Submitter (PI): Yiannis A. Ioannou NCGC Assay Overview: Niemann Pick Type C (NPC) is a rare neurodegenerative lipidosis that is characterized by lipid storage in the endosomal/lysosomal system. Treatment modalities for this devastating disease are currently non-existent due to the severe obstacles associated with accessing the central nervous system with proteins or genes. The majority of mutations causing NPC disease are missense mutations that are distributed throughout the length of the NPC1 protein, with the most prevalent being the I1061T allele. Although NPC1 mutant proteins may be functional, they are typically trapped in the ER due to misfolding. […] We have developed and optimized a cell based luciferase reporter assay in 1536 well format for the identification of up-regulators of the mutant NPC1 promoter.
The NPC1 promoter is cloned in front of the luciferase reporter gene, therefore NPC promoter activation results in luciferase expression. Frozen stock of the NPC1 promoter transfected Huh7 cells were obtained from the laboratory of Dr. Yiannis Ioannou (The Mount Sinai School of Medicine, New York, NY). Cells were propagated and maintained at NCGC in medium containing RPMI-1640 supplemented with 10% FBS, 2mM L-glutamine, and 50ug/ml penicillin/streptomycin. Cells were harvested in and plated for assays in OP-MEM I reduced-serum medium supplemented with 10% FBS. The Amplite luciferase reporter gene assay kit was purchased from ABD Bioquest and prepared/stored according to manufacturers recommendations. qHTS Assay Setup: 1.#Dispensed 5ul of Huh7 cells stably expressing NPC1-luciferase at a density of 1500 cells per well 1536-well plates. 2.#Incubate cells at 37C, 5% CO2, and 95% humidity for 2 hours. 3.#Transferred 23nl per well of compound in DMSO solution. 4.#Incubated at 37C, 5% CO2, and 95% humidity for 24 hours. 5.#Dispensed 3ul per well of Amplite reagent(ABD Bioquest) per well. 6.#Incubate at ambient for 10 minutes. 7.#Read using the luminescence protocol on the ViewLux plate reader (Perkin Elmer).
For `COc1ccc(NC(=O)c2ccc(OC)cc2)cc1`, the Potency is 1780 nM (active).

Consider `Cc1ccc(N=C2NC(=O)c3cccc([N+](=O)[O-])c32)cc1`, for which the Potency result was “inactive”.

For `CC(=O)c1c(C)[nH]c(C(=O)OCC(=O)Nc2c(C)n(C)n(-c3ccccc3)c2=O)c1C`, the Potency entry was “inactive”. As for `O=C(CCNC(=O)c1ccccc1)Nc1nc2ccccc2s1`, the entry is “inactive”; as for `COc1ccc2c(C)cc(SCC(=O)NCC3CCCO3)nc2c1` (configuration not stated), “inactive”; as for `COc1cccc(-c2nc3cc(C)ccc3o2)c1`, 3160 nM (active). As for `O=C(NCc1cccnc1)c1nc(-c2cccs2)no1`, the entry is “inactive”; as for `O=C(C[n+]1cc(Br)cc2ccccc21)c1ccc(F)cc1`, “inactive”; as for `CC(Sc1nnc(C2CC2)n1C1CC1)C(=O)Nc1ccc(C(N)=O)cc1` (configuration not stated), “inactive”.

Consider `COc1cc2ccccc2cc1C(=O)Nc1ccccc1C`, for which the Potency entry is “inactive”. `CCC(CC)c1nnc(NC(=O)/C=C/c2ccco2)s1`: the Potency result was “inactive”. Consider `O=C(CSc1nnc(Nc2ccccc2F)s1)NC1CCCC1`, for which the Potency entry was “inactive”. Regarding `COc1ccc(CNC(=O)c2ccc3oc(C(C)C)nc3c2)cc1`, the Potency was 3550 nM (active). For `COc1ccccc1C(=O)NCC(=O)NCCSc1ccc(Br)cc1`, the Potency entry is “inactive”.

With `Cc1ccc2nc(-c3ccc(Br)cc3)cn2c1`, the Potency is 398 nM (active). As for `Cc1nc(SCC(=O)NC2CCCCC2C)c(C#N)c(C)c1C` (configuration not stated), the Potency result was “inactive”. Regarding `Cc1cc(OCc2cc(C(=O)NCc3cc(C(C)C)no3)no2)cc(C)c1Cl`, the Potency was 1410 nM (active). Regarding `CC(=O)Nc1ccc(S(=O)(=O)Nc2cccc(NC(=O)C(C)(C)C)c2)cc1`, the Potency result is “inactive”. On to `Cc1c(O)c(C)c2c(c1O)C(=O)C[C@@H](c1ccccc1)O2`, for which the Potency entry is “inactive”. Turning to `COC(=O)C1=C(C)NC(=S)NC1c1ccc(OCC(=O)N2CC(C)OC(C)C2)c(OC)c1` (configuration not stated), the Potency result was “inactive”. As for `CCN(CC(=O)Nc1c(F)cccc1F)C(=O)c1cnc(C)cn1`, the entry is “inactive”.

As for `COc1ccc(Cl)cc1NC(=O)CN(C)CC(=O)Nc1ccc2c(c1)OCO2`, the Potency result is “inactive”. Turning to `Cc1ccc(SCCC(=O)NCc2ccccn2)cc1`, the Potency result was “inactive”.

`Cc1cc(C(=O)Nc2ccc(C)c(S(=O)(=O)N3CCOCC3)c2)c2ccccc2n1`: the Potency entry was “inactive”. Turning to `COc1cc(C(=O)NNC(=O)CN2C(=O)NC3(CCCC3)C2=O)cc(OC)c1OC`, the Potency result is “inactive”. Turning to `CS(=O)(=O)c1ccc2nc(NC(=O)C3CCCCC3)sc2c1`, the Potency result was “inactive”.

As for `COc1cccc(-c2nnc(SCCOc3ccc4c(C)cc(=O)oc4c3)o2)c1`, the Potency entry is “inactive”. In the case of `Cc1cc(C)n2nc(C(=O)OCC(=O)N(C)CC(=O)Nc3ccc(F)cc3)nc2n1`, the Potency result was “inactive”.

As for `CN1CCN(c2ccc(NC(=O)c3ccc4c(c3)[nH]c(=O)n4Cc3ccc(F)cc3)cc2)CC1`, the Potency entry was “inactive”. As to `CCCc1nnc(NC(=O)c2cc(OC)cc(OC)c2)s1`, the Potency result is “inactive”. As for `O=C(NCCC1=CCCCC1)c1ccc(Cl)c([N+](=O)[O-])c1`, the entry is “inactive”. As to `CCCc1c(C(=O)O)cnn1-c1ccc(Cl)cc1`, the Potency entry was “inactive”. For `COC(=O)c1cc(Oc2ccc(S(=O)(=O)N3CCOCC3)cc2[N+](=O)[O-])cc(C(=O)OC)c1`, the Potency entry is “inactive”. Take `CC(C)Oc1ccc(C(=O)NCC(=O)Nc2ccc3c(c2)CCC3)cc1`: the Potency result is “inactive”. Turning to `O=C(COC(=O)c1ncc(Cl)c(Cl)c1Cl)NCc1ccccc1`, the Potency result is “inactive”. In the case of `Cc1ccnc(N2C(=O)c3ccc([N+](=O)[O-])cc3C2=O)c1`, the Potency result is “inactive”. Take `CCOC(=O)CSc1nnc(NC(=O)c2cccc(S(=O)(=O)N3CCCC3)c2)s1`: the Potency entry was “inactive”. As for `Cc1cccc(NC(=O)NC(=S)NC(=O)c2ccccc2)c1`, the Potency result is “inactive”. Take `CCSc1nnc(NC(=O)c2ccc(C)cc2)s1`: the Potency is 1120 nM (active). As to `COc1cccc(/C=C/c2ccc3ccccc3n2)c1OC(C)=O`, the Potency was 1000 nM (active). For `FC(F)Oc1ccccc1C1CC(c2ccc(Br)s2)Nc2ncnn21` (configuration not stated), the Potency entry is “inactive”. The value for `O=C(/C=C/c1ccccc1)Nc1nnc(SCC(=O)c2ccc3ccccc3c2)s1` was “inactive”; that for `CS(=O)(=O)N1CCN(c2cccc(Cl)n2)CC1` was “inactive”. As for `CC(=O)NS(=O)(=O)c1ccc(NC(=O)C2C3C=CC(C3)C2C(=O)O)cc1` (configuration not stated), the Potency result is “inactive”. Consider `CC(=O)Nc1ccc(/C=C/C(=O)c2ccccc2)cc1`, for which the Potency was 2510 nM (active). Take `O=C(c1ccc(F)cc1)N1CCC(n2nnc3ccccc32)CC1`: the Potency is 4470 nM (active). As for `COc1ccc(OC)c(/C=C/C(=O)c2ccc3c(c2)OCO3)c1`, the entry is “inactive”.

Consider `COc1ccccc1N1CCN(C(=O)CSc2ncnc3c2cnn3-c2ccc(C)c(C)c2)CC1`, for which the Potency entry was “inactive”. As for `COc1cc(NC(=O)c2cccs2)ccc1NC(=O)c1ccccc1Cl`, the Potency result was “inactive”. The value for `c1ccc(CCc2nc(-c3ccncc3)no2)cc1` was “inactive”. With `CC(C)(C)c1csc(NC2=NS(=O)(=O)c3ccccc32)n1`, the Potency is 1410 nM (active). Consider `CCOC(=O)C1CCCN(S(=O)(=O)c2ccc3c(c2)C(C)(C)C(=O)N3C)C1` (configuration not stated), for which the Potency result is “inactive”.
